# Laboratory results as given in paper PMC4336329 (PLoS ONE, 2015).
# Among all 310,000 compounds or so, about 14,000 (4.5%) showed an effect of 50% or more. Effects have a minus sign here. The sample as a whole holds a higher share of strong results than the screen did.
# Biological target: human ether-à-go-go-related gene (hERG) potassium channel (human, UniProt Q12809)
# Assay: primary screen, population patch clamp on CHO cells stably expressing hERG; higher = less effect of the substance
# 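Note: peak tail current of the secondary pulse compared with the same well before compound.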
# Chain of human ether-à-go-go-related gene (hERG) potassium channel (Q12809 whole entry, looked up): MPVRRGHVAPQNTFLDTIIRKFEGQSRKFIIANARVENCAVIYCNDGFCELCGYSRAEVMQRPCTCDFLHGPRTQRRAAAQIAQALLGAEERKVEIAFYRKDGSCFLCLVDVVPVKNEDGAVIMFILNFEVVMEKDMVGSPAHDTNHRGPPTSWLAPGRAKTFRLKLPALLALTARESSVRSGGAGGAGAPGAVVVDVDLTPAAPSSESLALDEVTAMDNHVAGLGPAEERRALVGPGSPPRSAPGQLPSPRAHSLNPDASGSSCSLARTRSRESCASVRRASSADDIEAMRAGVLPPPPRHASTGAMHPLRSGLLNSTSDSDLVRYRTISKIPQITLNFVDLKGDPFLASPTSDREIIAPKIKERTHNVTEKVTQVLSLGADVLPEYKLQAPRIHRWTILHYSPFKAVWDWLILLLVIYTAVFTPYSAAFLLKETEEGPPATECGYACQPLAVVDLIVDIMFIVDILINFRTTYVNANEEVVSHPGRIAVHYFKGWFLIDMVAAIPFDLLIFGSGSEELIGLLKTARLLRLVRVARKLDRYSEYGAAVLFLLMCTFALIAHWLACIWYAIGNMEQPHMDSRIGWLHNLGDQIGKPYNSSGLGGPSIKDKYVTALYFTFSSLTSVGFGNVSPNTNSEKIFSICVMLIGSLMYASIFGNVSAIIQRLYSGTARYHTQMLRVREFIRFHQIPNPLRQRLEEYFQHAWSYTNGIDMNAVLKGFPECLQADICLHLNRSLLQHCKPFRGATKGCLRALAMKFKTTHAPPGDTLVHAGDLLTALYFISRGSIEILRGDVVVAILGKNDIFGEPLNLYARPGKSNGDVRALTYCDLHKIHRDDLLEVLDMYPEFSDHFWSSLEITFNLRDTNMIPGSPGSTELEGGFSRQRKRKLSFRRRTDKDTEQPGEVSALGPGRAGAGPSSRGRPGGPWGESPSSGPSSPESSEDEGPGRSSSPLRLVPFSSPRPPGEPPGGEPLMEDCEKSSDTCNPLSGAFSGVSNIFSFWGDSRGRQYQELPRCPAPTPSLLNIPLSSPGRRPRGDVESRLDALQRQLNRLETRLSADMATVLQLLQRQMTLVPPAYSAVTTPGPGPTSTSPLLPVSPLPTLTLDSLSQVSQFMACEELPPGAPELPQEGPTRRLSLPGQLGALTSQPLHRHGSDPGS
row,SMILES,"hERG current change (%, negative = inhibition) at 10uM"
1,CCOc1ccc(CNC(=S)NCc2ccc(OCC)cc2)cc1,15.2%
2,O=C(COc1ccc(S(=O)(=O)N2CCCCC2)cc1)NCc1cccnc1,3.06%
3,Cc1c(C(O)CN2CCN(Cc3ccc4c(c3)OCO4)CC2)c2ccccc2n1C (stereo not shown),-75.6%
4,N/C(CS(=O)(=O)c1ccc(F)cc1)=N\O,11.8%
5,COc1ccccc1-c1c(C)nn2c(N3CCN(c4ccccc4OC)CC3)cc(C)nc12,3.75%
6,O=C(c1ccccc1)c1ccc(-c2ccc(O)cc2)cc1,10.1%
7,COc1ccc(CCn2c(=N)c(C(=O)NCCN3CCOCC3)cc3c(=O)n4cccc(C)c4nc32)cc1OC,-97.8%
8,COc1ccc(NS(=O)(=O)c2ccc(NC(=O)C3CC3)cc2)cc1,18.6%
9,O=C(Nc1ccc(F)cc1F)c1sccc1SCc1cccc(C(F)(F)F)c1,-4.52%
10,Cc1ccccc1-n1ncc2c1CC(C)(C)CC2NC(=O)c1cn[nH]c1C (stereo not shown),-6.22%
11,Cc1ccc(OCCCCCCN2CCNCC2)cc1.O=C(O)C(=O)O,-11.6%
12,Brc1ccc(OCCCCN2CCCCC2)cc1,-53.6%
13,CCC1Oc2ccc(C)cc2N(CC(=O)NCCCN2CCCCC2C)C1=O (stereo not shown),3.15%
14,COc1ccccc1CNC(=O)Cn1ccc2cc(S(=O)(=O)N3CCCC3)ccc21,-3.32%
15,c1ccc2oc(-c3[nH]ncc3CN3CCC(N4CCSCC4)CC3)cc2c1,-61.9%
16,COc1ccc(CNc2c(CO)cnc3c2cnn3C)cc1,-13%
17,O=c1nc(SCc2cccc(C(F)(F)F)c2)nc2ccccn12,-37%
18,Cc1ccc(NC2=NCC(=O)N2Cc2ccc3c(c2)OCO3)c(C)c1,-1.91%
19,CCOC(=O)c1nn(-c2ccccc2)c(=O)cc1SC(C)C,-19.1%
20,CC(C)(C)NC(=O)CSC(=Nc1ccc(F)cc1)NC#N,-72.3%
21,COc1cccc(CNC(=O)CCC2CCCN(C(=O)CCC(F)(F)F)C2)c1 (stereo not shown),-5.17%
22,Cc1[nH]c(-c2ccc(F)cc2)cc1C(=O)N1CCN(c2ccc(Cl)cc2)CC1,-13.4%
23,O=C(Nc1cc([N+](=O)[O-])ccc1N1CCOCC1)c1cccs1,1.15%
24,N=c1c2c(ncn1CCCO)Oc1c(ccc3ccccc13)C2c1ccccc1 (stereo not shown),-70.4%
25,C=CCNc1nc(C2(C)CC3(CC(C)OC3=O)C(=O)O2)cs1 (stereo not shown),-4.86%
